PubChem BioAssay (Tox21)
Inconclusive results are not listed. Entries that show only a call come without a potency. Calls of active or inactive are those of the source. Unless noted, the call rests on the fitted dose curve.

Legend:
[1] = qHTS assay to identify small molecule antagonists of the sonic hedgehog signaling (Shh) pathway (AID 1259369); further: nearly all actives have a fitted effect of over 45% in size; further: potency means the concentration at half of the fitted maximal effect
How it was run: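 For antagonist detection, the reporter line received test compounds together with conditioned medium, incubated 24hr at 37 C, 5% CO2, then luminescence was recorded following 30min room-temperature luciferase reagent incubation.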

[2] = target: Estrogen receptor beta (Homo sapiens) (UniProt Q92731); test: qHTS assay to identify small molecule agonists of the estrogen receptor beta (ER-beta) signaling pathway (AID 1259377; active means well fitted activation curve with a large enough effect in the signal ratio in the repeat runs, not every such curve was filed as active; the % refers to the signal ratio; further: potency means the concentration at half of the fitted maximal effect)
How it was run: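 Measured by fluorescence intensity from a B/G FRET beta-lactamase substrate (2 h, room temperature) in ER-beta-UAS-bla HEK293T cells treated with DMSO-dissolved compounds for 16 hr at 37C and 5% CO2.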

[3] = target: Estrogen receptor beta (Homo sapiens) (UniProt Q92731); test: qHTS assay to identify small molecule antagonists of the estrogen receptor beta (ER-beta) signaling pathway (AID 1259378; active means well fitted inhibition curve with a large enough effect in the signal ratio in the repeat runs, not every such curve was filed as active; the % refers to the signal ratio)
How it was run: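 ER-beta-UAS-bla HEK293T cells in 2% charcoal-stripped FBS medium treated with compound plus 1nM final 17-beta-estradiol for 16 hr at 37C. Beta-lactamase reporter read by FRET substrate fluorescence after 2 hours at room temperature.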

[4] = qHTS assay to identify small molecule agonists of the androgen receptor (AR) signaling pathway in the presence of an antagonist - cell viability counter screen (AID 1259379; active means well fitted curve in the direction sought with a large enough effect in the repeat runs; an effect the other way counts as inactive or inconclusive; further: nearly all actives have a fitted effect of over 25% in size; further: potency means the concentration at half of the fitted maximal effect)
How it was run: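 Seed MDA-kb2 at 3,000 cells/well; incubate 5 hr, 37C, 0% CO2. Add nilutamide to 3.0uM final, then pin compounds at 15 concentrations. Incubate 16 hr. Add CellTiter-Fluor at 15 hr, read fluorescence after 1 hr.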

[5] = qHTS assay to identify small molecule agonists of the estrogen receptor beta (ER-beta) signaling pathway - cell viability counter screen (AID 1259380; active means well fitted curve in the direction sought with a large enough effect in the repeat runs; an effect the other way counts as inactive or inconclusive; further: nearly all actives have a fitted effect of over 30% in size)
How it was run: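 CellTiter-Glo read, 30 min RT, same wells as bla assay; cells ER-beta-UAS-bla HEK293T; 16 hr compound, 37C; medium 2% charcoal-stripped FBS.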

[6] = qHTS assay to identify small molecule antagonists of the estrogen receptor beta (ER-beta) signaling pathway - cell viability counter screen (AID 1259382; active means well fitted curve in the direction sought with a large enough effect in the repeat runs; an effect the other way counts as inactive or inconclusive; further: series mostly up to about 92 µM; nearly all actives have a fitted effect of over 55% in size)
How it was run: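 In this multiplexed counter screen, cells were seeded at 2,000 per well in medium with 2% charcoal-stripped FBS and incubated 6 hr before compound and 1nM final E2 were added. Sixteen hours later, ATP-based luminescence reported viability.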

[7] = target: Estrogen receptor (Homo sapiens) (UniProt P03372); test: qHTS assay to identify small molecule agonists of the estrogen receptor alpha (ER-alpha) signaling pathway in the presence of an antagonist (AID 1259383); further: nearly all actives have a fitted effect of over 15% in size; further: potency means the concentration at half of the fitted maximal effect; on activation: top concentration of the series differs between compounds
How it was run: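 Stably transfected VM7Luc4E2 reporter cells, kept 5 days in charcoal-stripped serum, received ICI-182,780 at 10.0nM final before compound addition. Following 22hr incubation at 37C and 5% CO2, luciferase signal was read by luminescence.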

[8] = qHTS assay to identify small molecule agonists or antagonists of the thyroid stimulating hormone receptor (TSHR) signaling pathway - wild type cell line counter screen (AID 1259384)
How it was run: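 Wild-type Hek293 cells, 800/well, 18 h at 37C, then compound with Ro20-1724 for 30 min RT. cAMP by HTRF (cAMP-d2/anti-cAMP cryptate), 1 h RT, fluorescence read. 15 concentrations, triplicates.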

[9] = target: Thyrotropin receptor (Homo sapiens) (UniProt P16473); test: qHTS assay to identify small molecule antagonists of the thyroid stimulating hormone receptor (TSHR) signaling pathway (AID 1259385); further: nearly all actives have a fitted effect of over 20% in size
How it was run: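 TSHR-HEK293 cells (800/well) plated 18 h, then compounds with Ro20-1724 and TSH at 1.5 ng/mL final, 30 min at room temperature. cAMP quantified by HTRF (cAMP-d2/anti-cAMP-cryptate, 1 h); 15 concentrations in triplicate.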

[10] = target: Androgen receptor (Homo sapiens) (UniProt P10275); test: qHTS assay to identify small molecule agonists of the androgen receptor (AR) signaling pathway in the presence of an antagonist (AID 1259381); further: nearly all actives have a fitted effect of over 15% in size
How it was run: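 Test compounds at 15 concentrations were incubated for 16hr with MDA-kb2 reporter cells in presence of 3.0uM nilutamide (final). Signal: ONE-Glo luciferase luminescence.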

Chain of Androgen receptor (Homo sapiens) (P10275 whole entry, looked up): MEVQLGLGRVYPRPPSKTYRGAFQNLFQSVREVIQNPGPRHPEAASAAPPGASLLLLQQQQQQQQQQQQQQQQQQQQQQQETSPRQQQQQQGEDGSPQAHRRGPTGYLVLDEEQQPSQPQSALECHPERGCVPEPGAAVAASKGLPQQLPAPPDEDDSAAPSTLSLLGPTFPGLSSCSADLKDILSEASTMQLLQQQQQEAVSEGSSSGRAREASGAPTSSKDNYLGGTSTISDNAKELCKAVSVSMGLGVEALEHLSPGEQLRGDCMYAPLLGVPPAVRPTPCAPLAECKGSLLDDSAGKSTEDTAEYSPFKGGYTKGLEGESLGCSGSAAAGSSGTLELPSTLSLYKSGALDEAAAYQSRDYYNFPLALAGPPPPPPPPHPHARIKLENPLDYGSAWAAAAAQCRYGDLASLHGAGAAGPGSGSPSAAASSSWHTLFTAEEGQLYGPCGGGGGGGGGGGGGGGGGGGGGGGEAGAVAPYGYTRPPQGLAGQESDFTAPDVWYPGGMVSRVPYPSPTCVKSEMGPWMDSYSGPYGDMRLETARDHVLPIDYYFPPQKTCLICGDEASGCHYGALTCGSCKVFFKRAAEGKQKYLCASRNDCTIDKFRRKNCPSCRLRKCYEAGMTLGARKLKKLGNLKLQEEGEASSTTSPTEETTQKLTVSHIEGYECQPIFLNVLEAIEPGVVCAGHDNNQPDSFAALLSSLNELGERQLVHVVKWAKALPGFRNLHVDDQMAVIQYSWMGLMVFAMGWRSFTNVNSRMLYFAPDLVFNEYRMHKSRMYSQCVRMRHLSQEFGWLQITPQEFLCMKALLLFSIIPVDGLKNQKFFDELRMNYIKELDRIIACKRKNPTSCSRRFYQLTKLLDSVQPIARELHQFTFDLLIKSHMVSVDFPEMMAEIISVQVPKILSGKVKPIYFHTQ
Chain of Thyrotropin receptor (Homo sapiens) (P16473 whole entry, looked up): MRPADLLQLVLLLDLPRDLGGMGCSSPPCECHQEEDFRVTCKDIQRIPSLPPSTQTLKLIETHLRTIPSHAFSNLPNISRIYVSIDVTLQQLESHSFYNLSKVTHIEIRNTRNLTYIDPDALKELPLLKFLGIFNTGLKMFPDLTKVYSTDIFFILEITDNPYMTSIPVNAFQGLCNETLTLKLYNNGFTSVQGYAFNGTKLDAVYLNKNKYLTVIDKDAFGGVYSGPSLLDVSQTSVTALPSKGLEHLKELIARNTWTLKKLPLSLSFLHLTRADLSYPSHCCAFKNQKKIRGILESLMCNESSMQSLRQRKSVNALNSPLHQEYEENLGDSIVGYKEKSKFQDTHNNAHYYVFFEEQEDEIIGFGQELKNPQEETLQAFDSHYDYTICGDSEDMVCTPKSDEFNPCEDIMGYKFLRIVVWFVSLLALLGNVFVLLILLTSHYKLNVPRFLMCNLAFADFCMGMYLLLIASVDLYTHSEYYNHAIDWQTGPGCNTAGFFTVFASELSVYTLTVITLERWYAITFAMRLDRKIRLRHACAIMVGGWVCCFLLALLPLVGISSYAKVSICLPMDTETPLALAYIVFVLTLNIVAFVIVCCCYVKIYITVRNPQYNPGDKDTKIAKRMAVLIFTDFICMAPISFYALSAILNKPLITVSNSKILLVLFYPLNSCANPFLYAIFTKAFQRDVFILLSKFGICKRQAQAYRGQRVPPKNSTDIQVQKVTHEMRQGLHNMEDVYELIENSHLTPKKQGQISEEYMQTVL
Chain of Estrogen receptor (Homo sapiens) (P03372 whole entry, looked up): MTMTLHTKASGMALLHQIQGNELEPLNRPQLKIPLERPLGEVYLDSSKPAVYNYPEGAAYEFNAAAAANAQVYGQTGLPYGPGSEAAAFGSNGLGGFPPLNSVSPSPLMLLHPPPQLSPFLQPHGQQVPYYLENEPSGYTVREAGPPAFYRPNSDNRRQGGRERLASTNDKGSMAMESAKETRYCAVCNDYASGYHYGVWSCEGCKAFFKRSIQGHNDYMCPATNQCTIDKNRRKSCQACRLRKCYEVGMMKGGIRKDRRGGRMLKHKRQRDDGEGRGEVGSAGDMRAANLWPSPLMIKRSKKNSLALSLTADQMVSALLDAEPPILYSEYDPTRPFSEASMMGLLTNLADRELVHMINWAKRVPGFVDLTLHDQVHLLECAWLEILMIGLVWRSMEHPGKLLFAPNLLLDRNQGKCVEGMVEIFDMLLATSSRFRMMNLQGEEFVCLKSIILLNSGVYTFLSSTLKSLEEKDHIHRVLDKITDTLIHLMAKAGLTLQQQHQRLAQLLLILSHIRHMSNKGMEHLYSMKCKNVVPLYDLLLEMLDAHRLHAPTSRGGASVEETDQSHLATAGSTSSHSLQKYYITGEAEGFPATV
Chain of Estrogen receptor beta (Homo sapiens) (Q92731 whole entry, looked up): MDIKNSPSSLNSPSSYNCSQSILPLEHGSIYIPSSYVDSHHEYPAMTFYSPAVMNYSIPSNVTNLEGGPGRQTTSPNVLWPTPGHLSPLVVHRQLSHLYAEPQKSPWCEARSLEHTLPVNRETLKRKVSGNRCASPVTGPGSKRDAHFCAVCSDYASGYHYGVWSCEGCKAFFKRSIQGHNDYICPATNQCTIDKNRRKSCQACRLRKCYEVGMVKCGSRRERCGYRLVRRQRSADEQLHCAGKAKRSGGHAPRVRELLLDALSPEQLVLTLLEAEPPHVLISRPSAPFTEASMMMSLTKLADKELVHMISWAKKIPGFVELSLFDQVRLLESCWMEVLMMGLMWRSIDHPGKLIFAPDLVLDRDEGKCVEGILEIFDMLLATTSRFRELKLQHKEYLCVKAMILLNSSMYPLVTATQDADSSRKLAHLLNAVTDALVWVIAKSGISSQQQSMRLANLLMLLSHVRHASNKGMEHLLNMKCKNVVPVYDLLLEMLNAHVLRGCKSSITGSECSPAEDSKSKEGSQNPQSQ

Row | SMILES | Potency [1] | Potency [2] | Potency [3] | Potency [4] | Potency [5] | Potency [6] | Potency [7] | outcome [8] | Potency [9] | outcome [10]
1 | CCCCCCCC/C=C\CCCCCCCCN | inactive | inactive | inactive | inactive | inactive | inactive | inactive | inactive | inactive | –
2 | Cc1cccc2cccnc12 | inactive | inactive | inactive | inactive | inactive | inactive | – | inactive | inactive | –
3 | COC(=O)c1ccccc1C | inactive | inactive | inactive | inactive | inactive | inactive | inactive | inactive | inactive | –
4 | CCCCCC/C=C\CCCCCCCC(=O)O | inactive | inactive | inactive | inactive | inactive | inactive | inactive | inactive | inactive | –
5 | C=C(C)c1cccc(C(=C)C)c1 | inactive | inactive | inactive | inactive | inactive | inactive | – | inactive | inactive | –
6 | CCCC(=O)OC(C)(C)Cc1ccccc1 | inactive | inactive | inactive | inactive | inactive | inactive | – | – | – | –
7 | C=CCCC(=O)/C=C/C1C(C)=CCCC1(C)C (configuration not stated) | inactive | inactive | inactive | inactive | inactive | inactive | – | – | – | –
8 | CCCCOC(=O)CC | inactive | inactive | inactive | inactive | inactive | inactive | – | inactive | – | –
9 | C=Cc1ccccc1C=C | inactive | inactive | inactive | inactive | inactive | inactive | – | inactive | – | –
10 | CCCCCCCCCCOC(=O)c1ccccc1C(=O)OCCCCCCCC | inactive | inactive | inactive | inactive | inactive | inactive | inactive | inactive | inactive | inactive
11 | CN(C)Cc1ccccc1O | inactive | inactive | inactive | inactive | inactive | inactive | inactive | inactive | inactive | inactive
12 | CCC(CC)C(C)CCOC(C)=O (configuration not stated) | inactive | inactive | inactive | inactive | inactive | inactive | – | inactive | inactive | –
13 | OC[C@@H](O)[C@@H](O)CO | inactive | inactive | inactive | inactive | inactive | inactive | inactive | inactive | inactive | –
14 | O=C(O)c1cc(=O)c2ccccc2o1 | inactive | inactive | inactive | inactive | inactive | inactive | inactive | inactive | inactive | –
15 | CCOC(=O)NNc1ccc(N(CC)CC(C)O)nn1 (configuration not stated) | inactive | inactive | inactive | inactive | inactive | inactive | inactive | inactive | – | –
16 | CC(C)(C)C1CCC(=O)CC1 | 30.6 µM (active) | inactive | inactive | inactive | inactive | inactive | inactive | inactive | inactive | –
17 | Cc1ccc(C(C)C)cc2c(C)ccc1-2 | inactive | inactive | inactive | inactive | inactive | – | inactive | inactive | – | –
18 | CNc1ccc([N+](=O)[O-])cc1 | inactive | inactive | inactive | 48.7 µM (active) | inactive | inactive | inactive | inactive | inactive | inactive
19 | CCCCOC(=O)CO | inactive | inactive | inactive | inactive | inactive | inactive | – | – | – | –
20 | Cc1c(C)c2c(c(C)c1O)CC[C@@](C)(CCC[C@H](C)CCC[C@H](C)CCCC(C)C)O2 | inactive | inactive | inactive | inactive | inactive | inactive | inactive | inactive | inactive | –
21 | C#C[C@]1(O)CC[C@H]2[C@@H]3[C@H](C)CC4=C(CCC(=O)C4)[C@H]3CC[C@@]21C | 29.8 µM (active) | 0.188 µM (active) | inactive | inactive | inactive | – | 0.0841 µM (active) | – | – | –
22 | COC(=O)c1ccccc1OC | inactive | inactive | inactive | inactive | inactive | inactive | inactive | inactive | inactive | –
23 | CC(C)OC(=O)C(O)(CC(=O)O)CC(=O)O | inactive | inactive | inactive | inactive | inactive | inactive | inactive | inactive | – | inactive
24 | CC(C)(C)NSc1nc2ccccc2s1 | inactive | inactive | inactive | inactive | inactive | – | inactive | inactive | inactive | inactive
